This test is described as follows: chemical genetic growth profiling, strain panel (AID 1159580).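 Further: tested at 20 µM; growth read once vehicle control cultures reached saturation at 30 °C; 1 = growth at the plate median or of vehicle wells; lower values mean less growth of the strain.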 As to conditions: growth OD.
Where [1] appears, read: S. cerevisiae deletion strains, locus YAL013W, strain DEP1, active compounds read low.
The mark [2] stands for this setting: S. cerevisiae deletion strains, locus YAL040C, strain CLN3, active compounds read low.
Where [3] appears, read: S. cerevisiae deletion strains, locus YCL061C, strain MRC1 (second series), active compounds read low.
Where [4] appears, read: S. cerevisiae deletion strains, locus YDR150W, strain NUM1, active compounds read low.
The mark [5] stands for this setting: S. cerevisiae deletion strains, locus YDR363W, strain ESC2, active compounds read low.
Setting [6] is: S. cerevisiae deletion strains, locus YER002W, strain NOP16, active compounds read low.
Setting [7] is: S. cerevisiae deletion strains, locus YJR075W, strain HOC1, active compounds read low.
Setting [8] is: S. cerevisiae deletion strains, locus YMR307W, strain GAS1, active compounds read low.
Setting [9] is: S. cerevisiae deletion strains, locus YNL153C, strain GIM3, active compounds read low.
The mark [10] stands for this setting: S. cerevisiae deletion strains, locus YNL175C, strain NOP13, active compounds read low.
[11] abbreviates: S. cerevisiae deletion strains, locus YNL197C, strain WHI3, active compounds read low.
Where [12] appears, read: S. cerevisiae deletion strains, locus YNL224C, strain SQS1, active compounds read low.
[13] abbreviates: S. cerevisiae deletion strains, locus YOR083W, strain WHI5 (second series), active compounds read low.
Setting [14] is: S. cerevisiae deletion strains, locus YPL055C, strain LGE1, active compounds read low.
[15] abbreviates: S. cerevisiae deletion strains, locus YPL241C, strain CIN2, active compounds read low.
Where [16] appears, read: S. cerevisiae deletion strains, locus YGR078C, strain PAC10, active compounds read low.
[17] abbreviates: S. cerevisiae deletion strains, locus YNL322C, strain KRE1, active compounds read low.
[18] abbreviates: S. cerevisiae deletion strains, locus YBR229C, strain ROT2, active compounds read low.
[19] abbreviates: S. cerevisiae deletion strains, locus YCL061C, strain MRC1, active compounds read low.
The mark [20] stands for this setting: S. cerevisiae deletion strains, locus YDL101C, strain DUN1, active compounds read low.
The mark [21] stands for this setting: S. cerevisiae deletion strains, locus YDL134C, strain PPH21, active compounds read low.
Where [22] appears, read: S. cerevisiae deletion strains, locus YEL061C, strain CIN8, active compounds read low.
The mark [23] stands for this setting: S. cerevisiae deletion strains, locus YHR030C, strain SLT2, active compounds read low.
Where [24] appears, read: S. cerevisiae deletion strains, locus YHR087W, strain rtc3, active compounds read low.
Where [25] appears, read: S. cerevisiae deletion strains, locus YJR043C, strain POL32, active compounds read low.
Setting [26] is: S. cerevisiae deletion strains, locus YKL190W, strain CNB1, active compounds read low.
[27] abbreviates: S. cerevisiae deletion strains, locus YLR039C, strain RIC1, active compounds read low.
The mark [28] stands for this setting: S. cerevisiae deletion strains, locus YLR058C, strain SHM2 (second series), active compounds read low.
The mark [29] stands for this setting: S. cerevisiae deletion strains, locus YLR085C, strain ARP6, active compounds read low.
Setting [30] is: S. cerevisiae deletion strains, locus YLR262C, strain YPT6, active compounds read low.
Where [31] appears, read: S. cerevisiae deletion strains, locus YML094W, strain GIM5, active compounds read low.
The mark [32] stands for this setting: S. cerevisiae deletion strains, locus YMR219W, strain ESC1, active compounds read low.
Setting [33] is: S. cerevisiae deletion strains, locus YMR263W, strain SAP30, active compounds read low.
Where [34] appears, read: S. cerevisiae deletion strains, locus YNL298W, strain CLA4 (second series), active compounds read low.
The mark [35] stands for this setting: S. cerevisiae deletion strains, locus YNR030W, strain Alg12, active compounds read low.
The mark [36] stands for this setting: S. cerevisiae deletion strains, locus YPR135W, strain CTF4, active compounds read low.
The mark [37] stands for this setting: S. cerevisiae strains, strain wild type, active compounds read low.

Data on four compounds can be found in PubChem BioAssay AID1159580 (chemical genetic matrix, 2015).

About 2,000 (36%) of roughly 5,500 compounds were called active. Another 18% or so got no clear call; they are omitted. This is one part of the list. A number with no mark means an inactive call. No stated cut-off is given here; in the data, active means normalized growth mostly below about 0.91 (no sharp cut-off); inconclusive means no clear call, values can overlap the other calls; inactive means mostly above about 0.92.

As to `COC1(C2=NCCN2)COc2ccccc2O1` (stereo not drawn), the normalized growth reads like this: under setting [1], 1; under setting [2], 1.01; under setting [3], 1.01; under setting [4], 1.02; under setting [5], 0.995; under setting [6], 1. In addition, the normalized growth under setting [7] is 1.01; the normalized growth under setting [8] was 0.998; the normalized growth (S. cerevisiae deletion strains, locus YNL128W, strain TEP1, active compounds read low) is 0.995; the normalized growth under setting [9] was 1.03; the normalized growth under setting [10] was 1; the normalized growth under setting [11] was 1.01. Moreover, the normalized growth under setting [12] is 1.01, the normalized growth under setting [13] is 1.02, the normalized growth under setting [14] was 0.996 and the normalized growth under setting [15] was 1.01.
For `Nn1nnc2ccccc21`, the normalized growth reads like this: under setting [1], 1.01; under setting [2], 1.02; under setting [3], 1.01; under setting [5], 1; under setting [6], 1.01; under setting [16], 1.01. Besides, the normalized growth was 0.991 under setting [10]; 1.01 under setting [11]; 0.998 under setting [12]; 1.02 under setting [17]; 0.998 under setting [13]; 1.02 under setting [14].
On to `N#CCCNc1cc(C(F)(F)F)cc(C(F)(F)F)c1`, for which the normalized growth reads like this: under setting [1], 0.98; under setting [18], 0.985; under setting [19], 0.96; under setting [20], 0.986; under setting [21], 0.99; under setting [4], 0.96. In addition, the normalized growth reads like this: under setting [22], 0.975; under setting [16], 0.947; (S. cerevisiae deletion strains, locus YGR229C, strain SMI1, active compounds read low) 0.981; under setting [23], 0.867; under setting [24], 0.989; (S. cerevisiae deletion strains, locus YJL187C, strain SWE1, active compounds read low) 0.986. Also, the normalized growth runs as follows: under setting [25], 0.97; under setting [7], 0.883 (active); under setting [26], 0.981; under setting [27], 0.848; under setting [28], 1.01; under setting [29], 0.837. Moreover, the normalized growth under setting [30] is 0.844; the normalized growth under setting [31] was 0.918; the normalized growth under setting [32] is 0.987; the normalized growth under setting [33] was 0.991; the normalized growth under setting [8] was 0.903; the normalized growth under setting [9] was 0.96. Also, the normalized growth is 0.954 under setting [34]; 0.957 under setting [17]; 0.902 under setting [35]; 0.893 under setting [14]; 0.947 under setting [15]; 0.801 under setting [36]. The normalized growth under setting [37] was 0.991.
With `FC(F)(F)c1cc(NC2=NCCN=C(Nc3cc(C(F)(F)F)cc(C(F)(F)F)c3)SS2)cc(C(F)(F)F)c1`, the normalized growth is 1.01 under setting [1]; 1.01 under setting [18]; 0.997 under setting [19]; 0.993 under setting [20]; 0.999 under setting [21]; 1.04 under setting [4]. The normalized growth is 1 under setting [22]; 1 under setting [16]; 0.952 under setting [23]; 0.997 under setting [24]; 0.993 under setting [25]; 0.989 under setting [7]. In addition, the normalized growth by setting is: under setting [26], 1.01; under setting [27], 0.977; under setting [28], 1.01; under setting [29], 0.978; under setting [30], 0.979; under setting [31], 0.975. Further, the normalized growth was 1 under setting [32]; 1.02 under setting [33]; 0.916 under setting [8]; 1.02 under setting [9]; 1.01 under setting [34]; 1 under setting [17]. In addition, the normalized growth reads like this: under setting [35], 0.988; under setting [14], 1.05; under setting [15], 0.99; under setting [36], 0.95; under setting [37], 1.01.
